DAX1 inh-1: blocks DAX1 repression of SF-1 activated StAR promoter; actives 1.1% (n = 370,000); AID 652010; inhibition, % at 6.8 µM; HEK293T StAR-luciferase reporter, SF-1/DAX-1 repression relief;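 active = inhibition above the mean over all tested compounds plus 3 SD, cut at about 3.6% in these data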;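 also: 0% = DAX-1 cells with DMSO and 100% = cells lacking DAX-1 with DMSO; higher inhibition means more luminescence from relief of DAX-1 repression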
DAX1 inh-2: inhibits human nuclear receptor DAX1. HEK293 Gal4-DAX1 luciferase reporter, luminescence. inhibition, % at 6.75 µM. actives 0.99% (n = 340,000). AID 504766;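 active = inhibition above the mean over all tested compounds plus 3 SD, cut at about 4.2% in these data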;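 also: 0% = DAX1-transfected cells with DMSO and 100% = empty-vector control cells with DMSO; inhibition shows as a rise in luminescence from relieved DAX1 repression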
Target sequence (P51843 207-470 limits assumed): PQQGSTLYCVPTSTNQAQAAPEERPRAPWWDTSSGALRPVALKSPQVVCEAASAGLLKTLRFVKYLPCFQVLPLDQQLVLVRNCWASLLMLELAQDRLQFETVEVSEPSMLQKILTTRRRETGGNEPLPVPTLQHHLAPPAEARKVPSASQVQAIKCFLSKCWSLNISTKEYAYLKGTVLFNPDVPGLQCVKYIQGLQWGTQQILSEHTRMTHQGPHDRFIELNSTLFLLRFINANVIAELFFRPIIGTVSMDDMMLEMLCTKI
SMARCA2 activ: activators of SMARCA2 function; activation, % at 9.1 µM; AID 652017; MG213 cells, MMTV-luciferase reporter, dexamethasone, overnight; actives 1% (n = 370,000); in the data active = activation above about 7.8%;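 also: 0% = vehicle wells and 100% = reference activator wells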
hcDAF12 agonist: H. contortus DAF-12 activation, primary screen; HEK293 hcDAF-12 lit1-tk-luc reporter, luminescence; 0% DMSO, 100% Δ7-dafachronic acid; activation, % at 6.8 µM; actives 1.4% (n = 370,000); AID 652067;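 active = activation above the mean of all tested compounds plus 3 SD, cut at about 5.5% in these data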;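 also: 100% = response to 3 µM Δ7-dafachronic acid high control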
ssDAF12 agonist: activators of S. stercoralis DAF-12 nuclear receptor. activation, % at 6.8 µM. AID 652126. actives 1% (n = 370,000). HEK293 ssDAF-12/GRIP1 lit1-tk-luc reporter, luminescence; % of 3 µM dafachronic acid response;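 active = activation above the mean over all tested compounds plus 3 SD, cut at about 0.9% in these data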;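 also: 0% = DMSO-only wells and 100% = 3 µM delta7-dafachronic acid wells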
hgDAF-12 ag: hgDAF-12 agonism, primary luciferase screen; HEK293 GAL4-hgDAF12 UAS-luciferase reporter, agonist luminescence; normalized to butyrate control; activation, % at 6.8 µM; actives 1.8% (n = 370,000); AID 687014;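 active = activation above a cutoff set at the mean of all screened compounds plus 3 SD, cut at about 10% in these data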;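 also: 0% = DMSO wells and 100% = sodium butyrate wells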
DAX1 inh confirm: NR0B1 (human) inhibition, confirmation; HEK293T StAR-promoter luciferase reporter, SF-1/DAX-1 repression; AID 652134; shares compounds with DAX1 inh-1; inhibition, % at 6.8 µM; actives 87% (n = 2,400);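 active = inhibition above the average of every tested compound plus 3 SD, cut at about 3.8% in these data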;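 also: 0% = DAX-1 cells with DMSO and 100% = no DAX-1 control cells with DMSO; active compounds raise luminescence by relieving repression of the StAR reporter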
SF1 mutant ctr: nonselective inhibitor or artifact in SF-1 mutant DAX1 counter-screen. inhibition, % at 6.8 µM. actives 78% (n = 2,400). shares compounds with DAX1 inh-1. HEK293 StAR-luciferase, SF-1 AF2 mutant, luminescence;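 active = inhibition above the mean of all tested compounds plus 3 SD, cut at about 3% in these data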;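 also: 0% = DAX-1 transfected cells with DMSO and 100% = cells without DAX-1 with DMSO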
SMARCA2 act conf: confirmation of SMARCA2 (BRM) function activators; shares compounds with SMARCA2 activ; MG213 cells, MMTV-luciferase with dexamethasone, luminescence, overnight; MG213 cells expressing E1A, Rb sequestered; DMSO wells 0%, reference activator 100%; activation, % at 9.1 µM; actives 30% (n = 3,500); AID 652260;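 active = activation above its plate's cutoff, the mean activation of tested wells plus 3 SD, cut at about 7.9% in these data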
VP16 Luc act: activates GAL4-VP16 luciferase, flagging SMARCA2 activator hits; shares compounds with SMARCA2 activ; HEK293 GAL4-VP16 pG5luc reporter, luciferase luminescence; scaled: DMSO wells 0%, SAHA wells 100%; activation, % at 9.1 µM; actives 41% (n = 3,500); AID 686939;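 active = activation above the solvent-only control well mean plus 3 SD, averaged across control plates, cut at about 5.2% in these data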
LXRb hcDAF ctr: LXR-beta agonism as hcDAF-12 counter-screen. shares compounds with hcDAF12 agonist. HEK293 Gal4-LXR tk-luc reporter, luminescence, 24 h; normalized: DMSO 0%, positive control 100%. activation, % at 6.8 µM. 3,400 tested, under 10 active. AID 743027;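 active = mean percent activation of the reporter above a cutoff set as the average over tested compounds plus their standard deviation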
Target sequence (P55055 whole entry, looked up, the tested form may be a part): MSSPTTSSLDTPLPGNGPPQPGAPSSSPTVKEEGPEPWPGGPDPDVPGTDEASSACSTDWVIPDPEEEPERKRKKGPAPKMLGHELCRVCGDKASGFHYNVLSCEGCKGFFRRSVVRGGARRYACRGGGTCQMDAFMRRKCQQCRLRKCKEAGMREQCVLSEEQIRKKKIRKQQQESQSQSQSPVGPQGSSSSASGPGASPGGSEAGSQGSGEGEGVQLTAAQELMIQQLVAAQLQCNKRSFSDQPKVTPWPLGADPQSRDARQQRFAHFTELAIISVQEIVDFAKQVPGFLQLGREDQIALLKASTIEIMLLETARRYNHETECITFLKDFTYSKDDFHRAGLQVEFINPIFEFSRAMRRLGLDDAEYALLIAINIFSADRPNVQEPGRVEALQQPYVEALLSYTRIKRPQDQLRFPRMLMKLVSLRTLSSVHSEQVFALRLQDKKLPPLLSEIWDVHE
hcDAF12 conf: hcDAF-12 agonism, confirmation assay. shares compounds with hcDAF12 agonist. HEK293 hcDAF-12 lit1-tk-luc reporter, luminescence; % of Δ7-dafachronic acid response. activation, % at 6.8 µM. actives 61% (n = 3,400). AID 743032;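 active = mean activation across triplicate tests above the threshold derived from the earlier primary screen, cut at about 5.5% in these data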;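 also: 0% = DMSO only wells and 100% = 3 µM Δ7-dafachronic acid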
hgDAF12 conf: hgDAF-12 agonism, confirmation assay; HEK293 GAL4-hgDAF12 luciferase reporter, agonist mode; percent of butyrate response; actives 80% (n = 3,300); shares compounds with hgDAF-12 ag; activation, % at 6.8 µM;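 active = mean activation over triplicate wells above the hit cutoff derived from the earlier primary screen, cut at about 11% in these data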;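 also: 0% = DMSO low control and 100% = 2 mM sodium butyrate high control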
LXR ag 2: activates human LXR-beta, counter-screen for DAF-12 agonists; shares compounds with hgDAF-12 ag; 3,300 tested, under 10 active; HEK293 Gal4-LXR luciferase reporter, 24 h; activation, % at 6.8 µM;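 active = mean activation of the triplicate above a set limit carried over from the primary screen, none filed active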
Active calls of the source: *; nt = not tested or not shown. Shown are actives, neighbours in structure and some others; about 4.8% of the full set was active somewhere.

SMILES | DAX1 inh-1 | DAX1 inh-2 | SMARCA2 activ | hcDAF12 agonist | ssDAF12 agonist | hgDAF-12 ag | DAX1 inh confirm | SF1 mutant ctr | LXRb hcDAF ctr | hcDAF12 conf | hgDAF12 conf | LXR ag 2 | others
O=C1OC(c2ccccc2)=N/C1=C\C=C\c1ccccc1[N+](=O)[O-] | 0 | 0 | 0 | 0 | 0 | 1 | nt | nt | nt | nt | nt | nt
CCCC1CCC2(CC1)CCC2OC(=O)Nc1ccc2c(c1)OCO2 (stereo unspecified) | nt | nt | nt | -2 | -2 | 4 | nt | nt | nt | nt | nt | nt
Cc1cccnc1Nc1nc(-c2ccccn2)cs1 | -3 | -5 | 5 | 1 | -1 | 3 | nt | nt | nt | nt | nt | nt
COc1cccc(-c2cc(C(=O)N3CCCCCC3)no2)c1 | 9.6* | 2 | 1 | 8.1* | 1 | 18* | 17* | 7.3* | 2 | 6.7* | 18* | 1
c1ccc(N=Nc2ccc(C3=NCCO3)cc2)cc1 | 11* | 3 | 10* | 7.9* | 1 | 18* | 19* | 9.0* | 1 | 5 | 16* | 1 | SMARCA2 act conf=9.2*;VP16 Luc act=9.8*
CC(C#N)(Cc1ccccc1)Nc1ccccc1 (stereo unspecified) | 5.0* | -1 | 10* | 6.5* | 0 | 14* | 0 | 1 | nt | nt | -2 | 0 | SMARCA2 act conf=-2;VP16 Luc act=-1
COc1ccc(C(=O)Nc2nnc(SCC(=O)Nc3ccc(NC(C)=O)cc3)s2)c(OC)c1 | 13* | 9.3* | 6 | 8.7* | 1 | 14* | 14* | 7.2* | 1 | 7.6* | 19* | 1
COc1ccc(C(=O)Nc2ccccc2C(=O)Nc2ccccc2)cc1 | 0 | 1 | 0 | 2 | 0 | 0 | nt | nt | nt | nt | nt | nt
Cc1ccc2nc(/C=C/c3cccc(F)c3)ccc2c1 | 5.1* | 2 | 5 | 8.3* | 2.8* | 21* | 10* | 5.1* | 2 | 8.7* | 20* | 1
COc1ccc(NC(=O)c2noc3c2CCCCC3)cc1 | 4.5* | 3 | 4 | 5.7* | 0 | 20* | 12* | 5.5* | nt | nt | 18* | 1
O=C(Nc1ccc2c(c1)CCC2)c1ccccc1 | 5.6* | 0 | 3 | 6.0* | 0 | 17* | 15* | 6.5* | nt | nt | 19* | 1
CCc1nnc(NC(=O)c2sc3nc4c(cc3c2N)CCCCC4)s1 | 5.0* | 3 | 6 | 6.7* | 0 | 16* | 12* | 7.8* | 1 | 6.5* | 14* | 1
CCCn1c(=O)c(C(=O)NNC(=O)c2cccc([N+](=O)[O-])c2)c(O)c2ccccc21 | 1 | 0 | -1 | -2 | -1 | 1 | nt | nt | nt | nt | nt | nt
CC1=CC(C)(C)N=C(Nc2nc(C)c3cc(C)cc(C)c3n2)N1 | 1 | 0 | -2 | 1 | -2 | -4 | nt | nt | nt | nt | nt | nt
Cn1cccc1Cc1nnc(SCC(=O)Nc2nc3ccccc3s2)n1CCc1ccccc1 | nt | 1 | nt | nt | nt | nt | nt | nt | nt | nt | nt | nt
O=C(NCCc1ccccc1)c1ccccc1NC(=O)C1CCCCC1C(=O)O (stereo unspecified) | 4.9* | nt | 4 | 9.3* | 0 | 18* | 5.4* | 4.3* | 1 | 3 | 14* | 1
O=C(CCc1nnc2n(Cc3ccccc3)c(=O)c3ccccc3n12)NCCCN1CCCCC1 | 0 | 0 | 3 | -1 | -1 | 2 | nt | nt | nt | nt | nt | nt
C=CCn1c(-c2csc(-c3ccccc3)n2)n[nH]c1=S | 0 | -1 | 2 | -1 | -1 | 2 | nt | nt | nt | nt | nt | nt
CCc1ccc(OCC(=O)NC(=S)Nc2ccc(Br)c(C)n2)cc1 | 0 | 2 | 1 | 4 | -1 | -1 | nt | nt | nt | nt | nt | nt
O=C(CSC(=S)N1CCCC1)c1ccccc1 | 9.6* | -1 | 3 | 4 | 0 | 18* | 9.5* | 7.4* | nt | nt | 14* | 1
CN1C(=O)Cc2cc(S(=O)(=O)NCCc3ccc(Cl)cc3)ccc21 | 0 | 0 | -1 | -1 | -1 | -1 | nt | nt | nt | nt | nt | nt
CCc1ccc(NC(=O)c2cc(C)on2)cc1 | 5.8* | 1 | 3 | 7.8* | -1 | 13* | 11* | 4.9* | 1 | 6.8* | 13* | 1
O=C(Nc1ccc(N2CCCCC2)cc1)c1ccc(F)cc1 | 4.6* | 0 | 5 | 8.3* | 1 | 13* | 12* | 6.0* | 1 | 2 | 20* | 1
CC(=O)c1cccc(Nc2nc(-c3ccccc3)cs2)c1 | 9.7* | 1 | 5 | 9.8* | 1.0* | 21* | 11* | 7.0* | 2 | 5 | 19* | 1
O=C(O)C1CCCCC1C(=O)NCCCn1ccnc1 (stereo unspecified) | nt | 1 | nt | nt | nt | nt | nt | nt | nt | nt | nt | nt
CC(=O)c1cccc(NC(=O)c2cc(C(C)C)on2)c1 | 5.2* | 0 | 6 | 5 | 0 | 17* | 11* | 8.0* | nt | nt | 10* | 1
Cc1ccc(/C=N/Nc2ncc(Cl)cc2Cl)s1 | 3 | 3 | 1 | 3 | 0 | 8 | nt | nt | nt | nt | nt | nt
COc1cccc(NC(=O)c2ccc3c(c2)N(C)CCS3)c1 | 8.7* | 1 | 4 | 6.2* | 1 | 16* | 10* | 9.3* | nt | nt | 18* | 1
CCn1c2ccccc2c2cc(CN3CCN(S(=O)(=O)CC)CC3)ccc21 | -1 | nt | -4 | -2 | -1 | -2 | nt | nt | nt | nt | nt | nt
CCOc1ccc(C2c3[nH]c4ccccc4c3C[C@H]3C(=O)N(C4CCN(Cc5ccccc5)CC4)CC(=O)N23)cc1OC (stereo partly specified) | 0 | 1 | 5 | -1 | -1 | 2 | nt | nt | nt | nt | nt | nt

Screens from PubChem.
